Screens: PubChem, several laboratories
Myeloid diff 2 – compounds promoting myeloid differentiation; calls only at 10 µM; ER-HoxA9 myeloid progenitors, lysozyme-GFP differentiation, flow cytometry; 360,000 tested, 1% active;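 active = normalized GFP-positive differentiation at or above the plate's own cutoff, the solvent-only control mean plus 3 SD; inconclusive = no clear call, values can overlap the other calls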;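 also: cells exposed to compound for four days before flow analysis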
Rpn11 inh – inhibitors of human proteasome Rpn11; inhibition, % at 20 µM; human 26S proteasome, Ub4-pepOG fluorescence polarization; 20S core pre-blocked with epoxomicin; O00487; AID 588493; 360,000 tested, 0.59% active;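 active = inhibition at 20 µM, scaled to each plate's controls, above about 33%, limit read from the data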
TPT1 inh – blocks Candida albicans tRNA 2'-phosphotransferase; recombinant caTPT1, FP RNA substrate dephosphorylation; inhibition, % at 5 µM; 300,000 tested, 0.81% active;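 active = inhibition above the mean of all tested compounds plus 3 SD, set per screening campaign, cut at about 24% in these data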;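 also: plate controls were DMSO alone for no effect and ferristatin control at 100 nM for full effect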
HNF4A DNA FP – change in binding of human HNF4 alpha to DNA. P41235. HNF4a-FITC DNA binding, fluorescence polarization, 1 h. activity change, % at 10 µM. 360,000 tested, 0.3% active. AID 1224865; in the data active = activity change above about 30%, passing the limit was not always enough
Target sequence (P41235 whole entry, looked up): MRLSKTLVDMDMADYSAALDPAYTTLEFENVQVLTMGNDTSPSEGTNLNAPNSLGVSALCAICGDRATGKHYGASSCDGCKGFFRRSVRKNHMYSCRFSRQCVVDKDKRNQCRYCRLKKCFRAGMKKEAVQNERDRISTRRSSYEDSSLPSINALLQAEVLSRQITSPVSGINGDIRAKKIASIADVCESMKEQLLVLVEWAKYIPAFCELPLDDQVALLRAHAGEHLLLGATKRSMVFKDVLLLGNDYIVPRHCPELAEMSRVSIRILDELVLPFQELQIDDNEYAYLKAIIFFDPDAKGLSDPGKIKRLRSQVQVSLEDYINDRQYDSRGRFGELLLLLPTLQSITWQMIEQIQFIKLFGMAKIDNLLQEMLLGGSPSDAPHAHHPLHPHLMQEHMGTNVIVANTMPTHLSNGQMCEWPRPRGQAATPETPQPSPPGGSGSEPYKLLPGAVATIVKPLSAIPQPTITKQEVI
TPT1 inh confirm – TPT1 (C. albicans) inhibition, confirmation; shares compounds with TPT1 inh; recombinant caTPT1, fluorescence polarization, RNase T1 coupled; inhibition, % at 5 µM; 2,400 tested, 74% active;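 active = inhibition above the primary screen limit, the mean inhibition of all tested compounds plus 3 SD, cut at about 25% in these data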
RNase T1 counter – counter-screen for TPT1 inhibitors: inhibitors of Aspergillus oryzae RNase T1. 2,400 tested, 83% active. inhibition, % at 5 µM. RNase T1 cleavage, fluorescence polarization, 1536-well. shares compounds with TPT1 inh. AID 2153;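 active = inhibition above the solvent-only control well mean plus 3 SD, limit set per screening run, cut at about 23% in these data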;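 also: plate controls were DMSO wells with enzyme for no effect and wells without RNase T1 for full effect; inhibitors block cleavage so intact labeled substrate keeps polarization high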
Target sequence (P00651 whole entry, looked up): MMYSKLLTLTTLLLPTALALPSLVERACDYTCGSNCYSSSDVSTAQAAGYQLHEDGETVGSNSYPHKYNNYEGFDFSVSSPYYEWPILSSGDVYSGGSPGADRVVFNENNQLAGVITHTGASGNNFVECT
Starred values were filed as active, the others as inactive; i = inactive; ? = inconclusive; / = not tested or not shown; + = active, no number. This is a sample that favours compounds with a hit; in the whole collection about 2.1% have one here.

SMILES	Myeloid diff 2	Rpn11 inh	TPT1 inh	HNF4A DNA FP	TPT1 inh confirm	RNase T1 counter
CCOc1ccc(-n2c(SCc3cc(=O)oc4cc(C)c(C(C)C)cc34)nnc2-c2cccnc2)cc1	i	-4	3	-3	/	/
CC1=NCC(C)c2c1[nH]c1ccccc21 (configuration not stated)	i	16	56*	2	17	27*
CC(=O)Nc1ccc(NC(=O)Cn2c(=O)n(-c3ccc(C)cc3)c(=O)c3oc4ccccc4c32)cc1	i	0	2	-1	/	/
Nc1c(N(Cc2ccco2)C(=O)COc2ccccc2F)c(=O)[nH]c(=O)n1Cc1ccccc1	i	-5	/	-2	/	/
COC(=O)CC/C(O)=C1\C(=O)CC(C)(C)CC1=NCc1nc2ccccc2[nH]1	i	-2	34*	1	13	18
CCOc1ccc2nc(NC3=NC(C)(C)C=C(C)N3)nc(C)c2c1	i	0	5	4	/	/
Cc1ccc(OCCNC(=O)c2cc(C(=O)NCCOc3ccc(C)cc3)cc([N+](=O)[O-])c2)cc1	i	-2	0	0	/	/
COc1ccc(NC2=Nc3cccc4cccc2c34)cc1OC	i	26	33*	10	31*	40*
O=C(Nc1cccc([N+](=O)[O-])c1)Nc1cccs1	i	9	2	0	/	/
O=C(Nc1cccc(-c2nc3ncccc3o2)c1)c1cc2ccccc2o1	i	3	-2	-9	/	/
O=C1CC(C(F)(F)C(F)(F)C(F)(F)C(F)F)=Nc2ccccc2N1	i	0	75*	6	9	14
Cc1c(/C=N\NC(=O)C2COc3ccccc3O2)c2ccccc2n1C (configuration not stated)	/	-6	51*	-1	4	4
O=[N+]([O-])c1ccc(/C=N/NC2=NS(=O)(=O)c3ccccc32)cc1	i	-2	3	2	/	/
N#CC1=C(N)n2c(s/c(=C\c3ccco3)c2=O)=C(C#N)C1c1ccco1 (configuration not stated)	i	18	15	-24	/	/
O=c1/c(=C\c2cccn2-c2ccccc2)sc2nc3ccccc3n12	i	-13	/	-8	/	/
Cc1ccc(-n2c(C)cc3c2CC(C)(C)CC3=O)cc1C	i	-2	-4	3	/	/
O=C(N/N=C\c1cc([N+](=O)[O-])ccc1N1CCCC1)c1ccccn1	i	1	1	-1	/	/
CC(C)(C)NC(=S)N/N=C\c1ccc(-c2ccc([N+](=O)[O-])cc2)o1	+	/	92*	64*	98*	103*
CCOc1ccccc1N1CCN(c2nc(N)c(C#N)c(CC#N)c2C#N)CC1	i	20	28*	8	30*	42*
O=C(C1=NN(c2ccccc2)C2C(=O)N(c3ccc(Cl)cc3)C(=O)C12)c1ccccc1 (configuration not stated)	i	4	33*	5	23	35*
CCCCc1ccc(C2C(C#N)=C(N)SC(N)=C2C#N)s1	/	/	137*	/	64*	76*
NNC(=O)c1oc2nc(-c3cccs3)cc(-c3ccco3)c2c1N	+	17	50*	16	47*	57*
O=C(O)Cn1cc(/C=c2/sc3nc4ccccc4n3c2=O)c2ccccc21	i	37	39*	28	28*	37*
Cc1ccc(NC(=O)CCCn2nc(C)c3c(C)n(-c4ccccc4)nc3c2=O)c(Cl)c1	i	-6	-2	2	/	/
O=C1NC(=Nc2ccccc2Cl)S/C1=C\c1cc([N+](=O)[O-])ccc1O	i	/	88*	76*	99*	99*
SMILES	Myeloid diff 2	Rpn11 inh	TPT1 inh	HNF4A DNA FP	TPT1 inh confirm	RNase T1 counter
Cc1c(-c2ccc(O)cc2)nc2nc(-c3ccccc3)c(-c3ccccc3)nn12	/	/	27*	/	49*	67*
COC(=O)Cn1cc(/C=C/c2cc[n+](C)cc2)c2ccccc21	+	/	35*	92	41*	49*
COc1cccc(CNC(=O)c2ccc(NC(=O)CC3SC(N4CCCC4)=NC3=O)cc2)c1 (configuration not stated)	i	1	/	6	/	/
CCN1C(=O)[C@@H]2[C@@H](c3ccc(-c4ccc(Cl)c(Cl)c4)c(OC)c3)N3CCC[C@@]3(C(=O)OC)[C@@H]2C1=O	i	27	5	3	/	/
CN(C)c1ccc(/C=C/C(=O)c2c(O)c3ccccc3oc2=O)cc1	i	/	55*	21	70*	80*
CSc1nc(-c2ccc(N(C)C)cc2)c(C#N)c(=O)n1C	i	3	31*	5	41*	52*
C=CCNC(=O)/C(C#N)=C\c1cc(Cl)c(O)c(OCC)c1	i	20	25*	4	34*	42*
Cc1ccc(NC(=O)CN2C(=O)NC(C)(C)C2=O)cc1S(=O)(=O)N1CCCCCC1	i	2	/	33*	/	/
COc1ccc(C(=O)Nc2nnc(CC(=O)N/N=C/c3ccc(O)cc3O)s2)cc1	i	7	53*	-13	81*	83*
O=C1/C(=C\c2ccc(-c3ccccc3Cl)o2)SC(=S)N1CC1CCCO1 (configuration not stated)	i	0	27*	-9	48*	61*
CCCCCN1C=CC=C/C1=C\C=C(C#N)C#N	i	34	41*	11	44*	58*
COc1ccc2c(c1)cc(C(=O)N/N=C/c1c(O)c(C(=O)O)cc3ccccc13)n2C	i	/	51*	27	60*	65*
CC(C)Cn1c(SCC(=O)NC2CC2)nc2ccccc21	i	4	/	2	/	/
O=C(C[n+]1cccc2ccccc21)c1ccc([N+](=O)[O-])cc1	+	4	32*	3	9	10
CC(C)[C@H](NC(=O)c1ccc(F)cc1)C(=O)NC1=NCCS1	i	-3	-3	0	/	/
COc1ccc(Cc2nnc(NC(=O)c3cccc(F)c3)s2)cc1OC	i	-4	-1	-3	/	/
CCN(CC)c1ccc(/C=C2/C(=O)ON=C2C)cc1	i	/	117*	9	132*	134*
COc1ccc(C(=O)c2sc3nc(-c4ccccc4)ccc3c2N)cc1	+	64*	82*	28	85*	92*
N#C/C(=C\c1ccc(Sc2ccccc2)o1)c1nc2ccccc2[nH]1	i	3	51*	11	60*	70*
CCOc1ccc(C(=O)CCC(=O)N(CC)CC(=O)Nc2c(F)cccc2F)cc1	/	16	4	3	/	/
Cc1cc(C)n(Cc2ccc(C(=O)N/N=C/c3ccc(-c4ccc([N+](=O)[O-])cc4)o3)o2)n1	i	/	76*	49	65*	25*
COc1ccc(NS(=O)(=O)c2cccc(C(=O)NCc3ccco3)c2)cc1	i	0	0	-3	/	/
CCC(CO)[n+]1c(C)cc(/C=C2\Sc3ccccc3N2Cc2ccccc2)cc1C (configuration not stated)	+	/	127*	13	131*	134*
COc1ccccc1OCCC(=O)OCC(=O)c1c(N)n(C)c(=O)n(C)c1=O	i	-6	113*	1	12	19
Cc1nn(C2CC(O)C(O)C(CO)O2)c(=O)[nH]c1=O (configuration not stated)	i	0	/	0	/	/
